Most compounds without a hit are left out; they make up all but 28% or so of the library.
D1 allo mod – D1 CRE-luciferase signal change, two-sided – cell-based, HEK293 D1, dopamine EC30, D1 allosteric modulator project, primary screen; D(1A) dopamine receptor (Homo sapiens), P21728; dopamine EC30 potentiation; actives deviate in either direction; B-score at 10 µM; 5.9% of 58,000 active; AID 641, 2007;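 active means luminescence count or its row- and column-corrected plate score outside the 99.7% band of the plate's sample wells, on either side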
DAT uptake mod – changed hDAT dopamine uptake under cocaine IC80, either direction, primary screen, cocaine antagonist project, cell-based, LLC-PK1 hDAT, [14C]-dopamine uptake, MLSMR; 1.3% of 110,000 active; B-score at 10 µM; AID 449768, 2010; LLC-PK1 hDAT cells, [14C]-dopamine uptake with cocaine IC80; actives deviate in either direction; Sodium-dependent dopamine transporter (Homo sapiens), Q01959;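 active means Z score or B-score, a plate-position-corrected score, falls beyond the plate's 99.7% confidence bounds, in either direction; inactive means both scores lie inside the 99.7% bounds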;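 further: scored against the spread of the other compound wells on the same plate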
CYP2C9 act – human CYP2C9 activators, primary screen, biochemical, luminescence. Cytochrome P450 2C9 (Homo sapiens), P11712. recombinant CYP2C9, luciferin-H conversion; stronger effect = higher value; factor 1 = untreated enzyme, 0 = blocked. activation factor at 5 µM. 1.4% of 96,000 active;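 active means activation factor of 2 or more for CYP2C9 at a 5 µM dose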;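 further: 0 = sulfaphenazole-blocked wells and 1 = vehicle-only wells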
CYP2C19 inhib – blockers of cytochrome P450 2C19 activity – biochemical, luminescence, ADME assay, primary screen; P33261; CYP2C19 Supersomes, luciferin-H EGE luminescence, 30 min; inhibition, % at 5 µM; 21% of 96,000 active; AID 778, 2007;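 active means CYP2C19 inhibition above a set limit at 5 µM in the primary screen, cut at about 50% in these data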;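 further: plate controls were negative control wells for no effect and 2.5 mM tranylcypromine positive control for full effect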
Target sequence (P33261 whole entry, looked up): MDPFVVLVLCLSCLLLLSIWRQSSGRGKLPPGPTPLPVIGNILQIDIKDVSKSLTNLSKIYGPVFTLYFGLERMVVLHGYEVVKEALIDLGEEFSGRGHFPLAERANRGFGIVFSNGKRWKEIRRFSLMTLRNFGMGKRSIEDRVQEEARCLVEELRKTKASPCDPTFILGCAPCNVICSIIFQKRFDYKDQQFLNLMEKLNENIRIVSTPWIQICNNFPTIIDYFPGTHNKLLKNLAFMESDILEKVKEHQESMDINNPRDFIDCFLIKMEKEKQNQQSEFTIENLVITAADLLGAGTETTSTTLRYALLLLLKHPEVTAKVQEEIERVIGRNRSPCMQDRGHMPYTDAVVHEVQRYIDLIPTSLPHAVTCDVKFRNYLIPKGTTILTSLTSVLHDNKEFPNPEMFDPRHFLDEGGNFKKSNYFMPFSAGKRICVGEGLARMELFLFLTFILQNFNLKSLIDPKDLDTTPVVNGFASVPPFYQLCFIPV
CYP2C9 inhib – blockers of cytochrome P450 2C9 activity – biochemical, luminescence, ADME assay, primary screen; CYP2C9 Supersomes, luciferin-H conversion; inhibition, % at 5 µM; 20% of 96,000 active; AID 777, 2007;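 active means blocking of liver enzyme CYP2C9 beyond about 50% at 5 µM, limit read from the data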
CYP2C19 act – human CYP2C19 activators, primary screen, biochemical, luminescence; activation factor at 5 µM; Cytochrome P450 2C19 (Homo sapiens), P33261; 96,000 tested, under 10 active; AID 1025, 2008; recombinant CYP2C19, luciferin-H EGE luminescence; stronger effect = higher value; 0 = fully inhibited enzyme, 1 = untreated enzyme;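 active means activation factor of at least 2 at 5 µM in the primary screen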;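 further: 0 = wells with 2.5 mM tranylcypromine and 1 = vehicle-only wells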
The depositor's hits bear a star; / = no result shown.

SMILES	D1 allo mod	DAT uptake mod	CYP2C9 act	CYP2C19 inhib	CYP2C9 inhib	CYP2C19 act
O=C(CCl)N(c1ccc(Cl)cc1)c1c[nH]c2ccccc12	/	0.52	0.2	90*	82*	0.1
CCN(CC)C(=O)C(C)OC(=O)c1ccc(O)cc1 (stereo not drawn)	-0.73	0.25	1	-2	2	1
Cc1ccc(N2C(N)=C(C#N)C3(C(=O)N(C)c4ccccc43)C3=C2CC(C)(C)CC3=O)cc1Cl (stereo not drawn)	/	-0.16	0.5	12	54*	0.9
CCc1ccc(CNC(=O)C(=O)NCCc2ccc(OC)c(OC)c2)cc1	/	0.61	/	/	/	/
CCn1c(SCc2ccc(C#N)cc2)nnc1-c1cccc(Cl)c1	-0.65	0.59	0.9	65*	14	0.3
CCOC(=O)c1c(C)n(C)c2ccc(OCC(N)=O)cc12	1.5	0.2	0.7	4	34	1
COc1ccc(OC)c(-n2nnnc2SCC(=O)Nc2nc(C)c(C)s2)c1	-0.45	0.44	0.9	31	7	0.7
CCCCC(=O)Nc1sc2c(c1C(N)=O)CCC2	1.6	1.6	0.2	47	77*	0.5
O=C(Nc1nn(Cc2ccc(Cl)cc2)cc1Br)c1ccc(COc2ccccc2Cl)o1	/	0.33	0.1	81*	86*	0.2
CC(C)(C)NC(=O)NC(=O)COC(=O)c1ccco1	/	-0.25	1.1	-5	-11	1
COc1ccc(C(CC(=O)c2ccc(O)cc2)S(=O)(=O)c2ccc(C)cc2)cc1 (stereo not drawn)	/	1.6	0.1	71*	88*	0.3
COc1cccc(-n2nc(C(=O)O)c3ccccc3c2=O)c1	-0.085	-0.66	0.8	50*	20	0.5
CCOC(=O)C1CCCN(C(=O)CNC(=O)Cn2ccc3ccccc3c2=O)C1 (stereo not drawn)	0.36	-0.89	1.1	-14	-9	1.1
COc1ccc(C(=O)Oc2c(CN3CCOCC3)cc(Cl)c3cccnc23)cc1	0.14	0.48	0.7	12	34	0.9
Cc1[nH]c2ccccc2c1-c1nc2ccccc2[nH]1	-2.7*	-0.19	0.3	39	68*	0.6
Cc1cc(NS(=O)(=O)c2ccc(CC(C)C)cc2)no1	/	0.8	0.1	72*	90*	0.3
C=CCn1c(SCCC)nc(O)cc1=O	/	-0.3	1	-7	2	1.1
COc1ccccc1N(C(C)=O)c1nc(C)cc(C)c1C#N	/	-0.049	/	/	/	/
CCc1nnc(NC(=O)CSc2nnc(C)n2Cc2ccccc2)s1	/	0.4	/	/	/	/
CN(C)CCCNc1oc(-c2cccc(Cl)c2)nc1C#N	-1.6	-0.14	1	11	4	0.9
O=C(NCc1ccncc1)c1nnc(Cc2c(F)cccc2Cl)o1	0.57	-0.87	0.2	80*	83*	0.2
O=C(Nc1ccc2c(c1)CCC2)c1cccc(S(=O)(=O)N2CCN(c3ccccc3)CC2)c1	/	-0.55	0.3	51*	68*	0.5
N#CC1=C(N)NC(SCc2ccc(Cl)cc2)=C(C#N)C12CCCCC2	-0.51	1.1	0	100*	100*	0
CC(=O)Nc1ccc(S(=O)(=O)Nc2ccc(NC(=O)c3ccco3)cc2)cc1	-1.3	0.24	0.8	-1	20	1
O=C(NCc1cccnc1)c1c(F)c(F)c(F)c(F)c1F	/	0.0069	0.5	81*	46	0.2
SMILES	D1 allo mod	DAT uptake mod	CYP2C9 act	CYP2C19 inhib	CYP2C9 inhib	CYP2C19 act
CC1(C)Cc2c(c(-c3ccccc3)nc(N3CCOCC3)c2C(N)=O)CO1	/	-1	0.8	-1	23	1
CCCOc1ccc(/C(O)=C2\C(=O)C(=O)N(CCCOC)C23C(=O)N(C)c2ccccc23)cc1 (stereo not drawn)	-0.6	-0.73	1.1	-2	-12	1
COc1ccc(C(C#N)Nc2ccccc2)cc1 (stereo not drawn)	/	4.6*	0.9	18	8	0.8
c1ccc(Nc2ncnc3sc4c(c23)CCC4)cc1	/	-0.39	0.8	76*	23	0.2
COc1cc(OC)cc(-n2nnnc2SCC(=O)NC2CCCC2)c1	/	0.68	3.1*	14	-206	0.9
OCCSc1nc(-c2cccnc2)nc2ccccc12	/	0.056	0.1	63*	90*	0.4
O=C(Nc1ccccc1)N1CCCC(c2nc(-c3cccs3)no2)C1 (stereo not drawn)	0.59	1.1	0.5	87*	48	0.1
COc1ccc(C)cc1-n1nnnc1SCc1cn2ccsc2n1	0.96	0.32	0.6	87*	40	0.1
FC(F)(F)COc1nc(N2CCOCC2)nc(N(c2ccccc2)c2ccccc2)n1	/	0.31	/	/	/	/
N#Cc1ccc(C23CC4(C2)[C@H](CN(CC2CCCCC2)[C@@H]4c2ccccc2)C3c2ccc(Cl)nc2)cc1 (stereo partly drawn)	/	-0.2	/	/	/	/
COC(=O)C1ON2OC(C(=O)OC)C(C(=O)OC)C2C1CC(C)=O (stereo not drawn)	0.31	0.045	1	-2	2	1
Cc1cccc(C(=O)NNC2=C(C(=O)C(F)(F)F)CCC2)c1O	/	0.11	0.1	-11	94*	1.1
CCCCC(=O)Nc1ccc(N2CCN(S(C)(=O)=O)CC2)cc1	-0.083	1.3	1	2	5	1
O=S(=O)(NC1CCCC1)c1ccc(S(=O)(=O)N2CCN(c3ccccc3)CC2)cc1	/	0.12	0.8	-5	16	1.1
COc1cc2[nH]c(=S)n(CC3CCCO3)c(=O)c2cc1OC (stereo not drawn)	1.9	1	0.8	0	22	1
Cc1ccc(C)c(NC(=O)CSc2nnc(-c3ccccc3)n2N)c1	-0.1	0.13	0.7	63*	35	0.4
O=C(O)C1CC(=O)N(c2ccc3c(c2)OCCO3)C1 (stereo not drawn)	/	-0.084	1.1	-20	-12	1.2
C=CCOc1cccc(C2C(C(=O)c3ccc(C)o3)=C(O)C(=O)N2c2nccs2)c1 (stereo not drawn)	-0.32	0.2	0.6	47	41	0.5
O=C(CSc1ccsc1[N+](=O)[O-])NCCc1ccc(Cl)cc1	/	-0.93	0.9	-4	8	1
CC(=O)Nc1cccc(S(=O)(=O)N2CCCCCC2)c1	/	0.057	2.5*	75*	-148	0.2
NC(=O)C1=C[C@@H](c2ccc(C(F)(F)F)cc2)C[C@@H](OCCCCO)O1	/	-1.3	/	/	/	/
Cc1cc(C(=O)NNC(=S)NC(C)c2ccccc2)c2ccccc2n1 (stereo not drawn)	/	0.077	0.4	-4	55*	1
Cc1ccc(Nc2nc(-c3c(C)nc4ncccn34)cs2)cc1	/	-0.45	2*	19	-103	0.8
CCC1CCCCN1C(=O)CSc1nc(N)c(NC(=O)c2ccc(OC)c(OC)c2)c(=O)[nH]1 (stereo not drawn)	-0.42	-1.4	0.9	-4	13	1
Cc1oc2cc(O)ccc2c(=O)c1Oc1ccc2ccccc2c1	/	1.5	2*	18	-98	0.8
Cc1ccccc1NS(=O)(=O)c1cccc(-c2nnc(-c3ccccc3)o2)c1	1.9	-2	0.6	12	37	0.9

From PubChem BioAssay
